About 83,000 compounds went through this panel and 20% of them were active in at least one assay; those are over-represented in the sample as a whole.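 Step 1: grow cells in 96-well plates. Step 2: add test compound at a single concentration. Step 3: incubate 48 h. Step 4: record percent growth.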 Unmarked numbers belong to inactive results. Calls of active or inactive are those of the source. The calls were made as follows: active = growth percent below 10; inactive = the rest.

Some test systems named below: SR leukemia; OVCAR-8 ovarian; OVCAR-5 ovarian; OVCAR-4 ovarian; SK-OV-3 ovarian; IGROV1 ovarian; OVCAR-3 ovarian; HS 578T breast; NCI/ADR-RES ovarian; BT-549 breast; MDA-MB-435 melanoma; SW-620 colon; MCF7 breast; HCT-116 colon; HCC-2998 colon; KM12 colon; T-47D breast.
What all share (test): NCI-60 one-dose screen, 48 h (100 = growth as untreated, 0 = no growth, -100 = all killed)
Holding throughout (details): 10 µM unless noted

As for `COC(=O)[C@@]12CC=C(C)[C@]3(C[C@H](c4ccoc4)OC3=O)[C@H]1C=C[C@@H](O)[C@@]2(O)C(=O)OC`, the growth in the experiment with SR leukemia is 89.2%; in the experiment on OVCAR-8 ovarian, 96.4%; in the experiment on OVCAR-5 ovarian, 103%; in the experiment with OVCAR-4 ovarian it was 110%; in the experiment on SK-OV-3 ovarian, 99.9%; in the experiment on IGROV1 ovarian, 92.4%. Besides, the growth with OVCAR-3 ovarian is 105%; in the experiment on HS 578T breast, 111%; in the experiment with NCI/ADR-RES ovarian it was 102%; with BT-549 breast, 110%; in the experiment with MDA-MB-435 melanoma, 102%; with SW-620 colon it was 113%. In addition, the growth is 101% in the experiment with MCF7 breast, 97.7% with HCT-116 colon, 101% with HCC-2998 colon and 103% with KM12 colon.
Regarding `CS(=O)/C(C#N)=C\C=C\c1cccc(Cl)c1` (centres undefined), the growth with SR leukemia was 6.39% (active); in the experiment with OVCAR-8 ovarian it was 26.3%; with OVCAR-5 ovarian, 34.1%; with OVCAR-4 ovarian, 34.7%; in the experiment on SK-OV-3 ovarian, 43.7%; in the experiment with IGROV1 ovarian, 23.4%. Moreover, the growth was 10.6% in the experiment on OVCAR-3 ovarian; 43.2% with HS 578T breast; -44.1% (active) with NCI/ADR-RES ovarian; 16.5% with T-47D breast; 9.95% (active) with BT-549 breast; 14.9% in the experiment on SW-620 colon. The growth is 12.9% in the experiment on MCF7 breast, -28.1% (active) in the experiment with HCT-116 colon, -31.1% (active) with HCC-2998 colon and 12.5% in the experiment with KM12 colon.
On to `O=Nc1ccc(NC(=O)Nc2ccc([N+](=O)[O-])cc2)cc1`, for which the growth with SR leukemia is 81.1%; with OVCAR-8 ovarian, 91.5%; in the experiment on OVCAR-5 ovarian, 122%; in the experiment with OVCAR-4 ovarian, 87.1%; in the experiment with SK-OV-3 ovarian, 102%; in the experiment on IGROV1 ovarian, 99.5%. The growth with OVCAR-3 ovarian was 98.4%; in the experiment on HS 578T breast, 91.6%; in the experiment on NCI/ADR-RES ovarian, 91.6%; in the experiment on T-47D breast, 78.9%; in the experiment on BT-549 breast it was 98.3%; in the experiment with MDA-MB-435 melanoma, 96.5%. The growth in the experiment with SW-620 colon was 97.4%; in the experiment on MCF7 breast, 94%; with HCT-116 colon, 86.5%; in the experiment with HCC-2998 colon, 104%; in the experiment on KM12 colon, 90.7%.
Consider `CN1CCN(c2ccc(NC3=CC(=O)c4ncncc4C3=O)cc2)CC1`, for which the growth is -5.62% (active) in the experiment with SR leukemia; -53.2% (active) in the experiment with OVCAR-8 ovarian; -92.3% (active) in the experiment on OVCAR-5 ovarian; -99% (active) in the experiment with OVCAR-4 ovarian; -63.7% (active) in the experiment on SK-OV-3 ovarian; -86.6% (active) in the experiment with IGROV1 ovarian. The growth is -58.6% (active) in the experiment with OVCAR-3 ovarian; -19.6% (active) in the experiment with HS 578T breast; -20.4% (active) in the experiment on NCI/ADR-RES ovarian; -48.2% (active) in the experiment on T-47D breast; -90.9% (active) with BT-549 breast; -90.3% (active) in the experiment on MDA-MB-435 melanoma. Further, the growth was -64.1% (active) in the experiment on SW-620 colon; -64.3% (active) with MCF7 breast; -53.6% (active) in the experiment with HCT-116 colon; -78.2% (active) in the experiment with HCC-2998 colon; -75.9% (active) in the experiment with KM12 colon.
In the case of `CCn1cc(C(=O)N/N=C/c2ccccc2)c(=O)c2cc(F)c(N3CCNC(C)C3)c(F)c21` (centres undefined), the growth in the experiment on SR leukemia was -14.6% (active); in the experiment with OVCAR-8 ovarian, 28.4%; in the experiment with OVCAR-5 ovarian it was 67%; in the experiment with OVCAR-4 ovarian, 70.7%; with SK-OV-3 ovarian, 104%; in the experiment with IGROV1 ovarian, 58%. For the same molecule, the growth is -75% (active) in the experiment on OVCAR-3 ovarian; 69.7% in the experiment with HS 578T breast; 56% in the experiment with NCI/ADR-RES ovarian; 63.6% in the experiment on T-47D breast; 77.8% with BT-549 breast; -88.1% (active) in the experiment with MDA-MB-435 melanoma. Also, the growth is -81.1% (active) in the experiment with SW-620 colon; -84.4% (active) in the experiment with MCF7 breast; 57.6% in the experiment with HCT-116 colon; -82.9% (active) with HCC-2998 colon; -89.4% (active) in the experiment with KM12 colon.
As for `C=CC(=O)Nc1cccc(Oc2nccc(Nc3nnc(-c4ccc(Br)cc4)s3)n2)c1`, the growth with SR leukemia was 89.3%; in the experiment on OVCAR-8 ovarian it was 98.5%; in the experiment with OVCAR-5 ovarian, 95.4%; in the experiment on OVCAR-4 ovarian, 86.4%; with IGROV1 ovarian, 101%; in the experiment on OVCAR-3 ovarian, 102%. Also, the growth is 93.4% in the experiment with HS 578T breast; 99.8% in the experiment on NCI/ADR-RES ovarian; 82.1% with T-47D breast; 109% with BT-549 breast; 94.3% in the experiment on MDA-MB-435 melanoma; 96% with SW-620 colon. The growth in the experiment with MCF7 breast was 70.8%; in the experiment on HCT-116 colon, 98.9%; in the experiment with HCC-2998 colon it was 114%; with KM12 colon, 100%.
As to `C=C1CC[C@@H]2C(C)(C)[C@H](O)CC[C@@]2(C)[C@@H]1COc1ccc2ccc(=O)oc2c1`, the growth with SR leukemia was 85.5%; in the experiment with OVCAR-8 ovarian, 17%; in the experiment on OVCAR-5 ovarian, 109%; in the experiment on OVCAR-4 ovarian, 50.8%; in the experiment with SK-OV-3 ovarian, 104%; in the experiment with IGROV1 ovarian it was 60.7%. Further, the growth is 46.8% in the experiment on OVCAR-3 ovarian; 69.8% with HS 578T breast; 5.04% (active) in the experiment with NCI/ADR-RES ovarian; 7.88% (active) in the experiment with T-47D breast; 5.68% (active) in the experiment with BT-549 breast; 64.4% in the experiment with MDA-MB-435 melanoma. For the same molecule, the growth in the experiment on SW-620 colon is 89.5%; in the experiment on MCF7 breast it was 53.9%; in the experiment with HCT-116 colon, 64.1%; in the experiment on HCC-2998 colon, 95.4%; with KM12 colon, 28.2%.
As to `O=C(Nc1nc(Cl)nc(Nc2ccc(N3CCOCC3=O)cc2)n1)c1ccc(Cl)s1`, the growth in the experiment on SR leukemia was 7.06% (active); with OVCAR-8 ovarian, 87.6%; with OVCAR-5 ovarian it was 99%; with OVCAR-4 ovarian, 102%; in the experiment on SK-OV-3 ovarian, 99%; with IGROV1 ovarian, 72.6%. The growth with OVCAR-3 ovarian is 102%; in the experiment with HS 578T breast, 89.8%; in the experiment on T-47D breast it was 71.7%; in the experiment on BT-549 breast it was 106%; with MDA-MB-435 melanoma, 96.4%; with SW-620 colon it was 76.1%. The growth in the experiment on MCF7 breast was 59.1%; with HCT-116 colon it was 84.3%; in the experiment on HCC-2998 colon, 82.3%; in the experiment on KM12 colon, 90.6%.
On to `Cc1ccc(NC(=O)c2cc3ccccc3cc2O)c(C)c1`, for which the growth in the experiment with SR leukemia is 76.8%; in the experiment with OVCAR-8 ovarian, 109%; in the experiment on OVCAR-5 ovarian, 96.9%; with OVCAR-4 ovarian it was 74.4%; in the experiment on SK-OV-3 ovarian it was 99.4%; in the experiment with IGROV1 ovarian, 80.4%. Moreover, the growth with OVCAR-3 ovarian is 66.4%; with HS 578T breast, 98.9%; in the experiment on NCI/ADR-RES ovarian it was 82.8%; in the experiment on T-47D breast, 97.2%; in the experiment on BT-549 breast it was 75.9%; in the experiment with MDA-MB-435 melanoma it was 72.5%. The growth in the experiment on SW-620 colon is 78.1%; in the experiment with MCF7 breast, 92.7%; with HCT-116 colon, 75.8%; in the experiment on HCC-2998 colon, 96.7%; in the experiment with KM12 colon, 83.1%.
